# Assay outcomes as filed in PubChem BioAssay.
# Tgondii IFNg – T. gondii growth inhibition with IFN-gamma, primary screen, cell-based. Toxoplasma gondii growth in IFN-gamma-treated host cells; active compounds read low. activity change, negative = inhibition, % (test concentration not listed). 3.8% of 69,000 active; in the data active = activity change below about -70%, passing the limit was not always enough;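 also: host cells are HeLa cells infected with Toxoplasma gondii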
# * hit, by the source's call; i = inactive; ! = repeats disagree. This is one part of a sample in which hits are shown more often than they occur.
SMILES,Tgondii IFNg
CCCCOc1ccc(NC(=O)CN2CCN(CC)CC2)cc1,-38
CCC(=O)Oc1ccc(C(=O)Nc2ccc([N+](=O)[O-])cc2)cc1,110
O=C(CO[C@@H]1CCNC[C@@H]1Cc1ccccc1)N1CCCC1,-29
CNC(=O)c1cccc2cc(Oc3ccnc4cc(OCC5(N)CC5)c(OC)cc34)ccc12,-8
COc1ccc(C(=O)N2c3cc4c(cc3C(C)=CC2(C)C)OCO4)cc1,-18
Cc1ccc(C(=O)NCCc2sc(-c3ccc(Cl)cc3)nc2C)cc1,-82*
CCC(=O)NCc1ccccc1-c1ccccc1CO,-39
CS(=O)(=O)c1cccc(CNc2nc(Nc3ccc4c(c3)CCC(=O)N4)ncc2C(F)(F)F)c1,-68
COc1ccc(CN(C)c2ccc3ccc(C(=O)N4CCC(N(C)C)C4)cn23)cc1 (centres undefined),3
O=S(=O)(c1cccs1)N1CCC2(CC1)NCCN=C2NCc1ccccc1F,8
CC(C)C[C@H](NC(=O)[C@H](Cc1ccccc1)NC(=O)c1cnccn1)B(O)O,-81*
Cc1ccc(-c2noc(-c3nnn(Cc4nc(-c5cccc(Cl)c5)oc4C)c3C)n2)cc1,42
Nc1ccc(OCCN2CCCCCC2)cc1,10
C[C@H](c1cccc2ccccc12)N(C)C(=O)c1ccc(OCC(N)=O)cc1,6
Cc1ncc(CN2CCC(c3nn(C)c(=O)n3-c3ccccc3)CC2)s1,-6
CC(=O)C1C(=O)[C@@H]2[C@H]3c4c[nH]c5cccc(c45)C[C@H]3C(C)(C)N2C1=O (some centres undefined),-81*!
Nc1nc(Cl)nc2c1ncn2[C@@H]1O[C@H](CO)[C@@H](O)[C@@H]1F,-74*
CCOc1ccc(-c2nc(Cn3nnc(C(=O)Nc4ccccc4OC)c3C)c(C)o2)cc1,32
CC(C)c1nc2ccc(Br)cn2c1NC1CCCCC1,36
CCSC[C@H](N)C(=O)N1CCC(c2nn(C)c(=O)n2-c2ccccc2)CC1,-4
Cc1ccc(C(=O)N2CCC3(CC2)CC(CC(=O)NCC(C)C)c2ccccc2O3)o1 (centres undefined),-39
Cc1ccc(CNC(=O)Cn2ncc3c(N4CCN(c5ccccc5)CC4)ncnc32)cc1,-15
CCn1c(CN2C[C@@H]3CC[C@@](O)(c4cnc(OC)nc4OC)[C@@H]3C2)nc2ccccc21,-85*
Cc1ccccc1-c1nc(CN2C(=O)CSc3ccc(S(=O)(=O)N4CCCC4)cc32)c(C)o1,-80*
NC(=O)c1cncc(N2CCC(CO)(Cc3ccccc3)CC2)n1,-32
SMILES,Tgondii IFNg
COc1nc(N)c(C#N)c(-c2ccc(Cl)cc2Cl)c1C#N,-33
CC(=O)N1CCC2(CC1)NCCn1c(-c3ccnn3C)cnc12,-4
O=C(C[C@H]1OC[C@H]2CN(Cc3cccc(F)c3)CC[C@@H]21)N1CCCO1,-1
Cc1cc(C(=O)NC2CCC3(CCC(=O)N3C)CC2)no1 (centres undefined),-69
O=C(Nc1ccc(F)cc1)N1C[C@@H]2C[C@H](C(=O)N3CCOCC3)[C@@H](C1)O2,5
CC1CCCCN1C(=O)c1cc(-c2cnc(-c3ccccc3)nc2)cn1C (centres undefined),i
CCc1nc(OCC(=O)Nc2ccc(Cl)cc2F)c2ccccc2n1,-34
CC(C)Cc1cn(C2CCN(C(=O)C3CCOC(C)(C)C3)CC2)nn1 (centres undefined),2
CC1CCN(c2ncnc3c2cnn3CC(=O)NC2CCN(Cc3ccccc3)CC2)CC1,151
Cc1cccc(CNC(=O)CN2C(=O)CCc3cc(S(=O)(=O)N4CCCCC4C)ccc32)c1 (centres undefined),-27
COc1cncc(C(=O)Nc2ccc(Cl)cc2)c1,30
CN1C(=O)CCc2cc(NS(=O)(=O)c3cccc(Cl)c3)ccc21,-12
COCC1CC2OCCN(C(=O)c3ccc4ncccc4c3)C2C1 (centres undefined),-14
CCc1cccc(C)c1NC(=O)COc1nc(C)nc2ccccc12,7
CC(C)N1CCN(CC#N)C2(CCN(C(=O)c3ccc[nH]3)C2)C1=O (centres undefined),-49
C[C@@H]1CN([C@H](C)CO)C(=O)c2cc(NS(=O)(=O)c3cn(C)cn3)ccc2O[C@H]1CN(C)C(=O)Nc1cccc2ccccc12,-1
COc1ccc(OC)c(CNC(=O)Cn2ncc3c(N4CCOCC4)ncnc32)c1,53
CCN1c2cc(C)ccc2-n2cccc2C12CCN(S(=O)(=O)c1ccc(OC)c(OC)c1)CC2,-32
CCn1c(-c2cc(NC(=O)c3cncc(Br)c3)n[nH]2)cc2c(OC)cccc21,-97*
Cc1ccsc1CN(C)c1nc(-c2cccnc2)nc2c1cnn2C,-74*
CN1C(=O)c2cc(NC(=O)Cc3cccs3)ccc2OC[C@@H]2O[C@H](CC(=O)NCC3CCCCC3)CC[C@@H]21,-78*
O=C1CC2(CCN(C(=O)NCc3ccc(F)cc3)CC2)Oc2ccccc21,198
CCn1c(CC2CCN(Cc3ccc(F)c(F)c3F)CC2)nn(C)c1=O,-5
CC(C)OCC(=O)Nc1cnn(CC(=O)Nc2ccc(F)cc2)c1,2
CC(Cc1ccc2c(c1)OCO2)CN1CC2C[C@@H](O)CN2C[C@H]1C (some centres undefined),-86*
CCc1ccc(S(=O)(=O)NCCc2sc(-c3cccc(F)c3)nc2C)s1,-5
CCc1nc(OCC(=O)Nc2ccccc2)c2ccccc2n1,-7
O=C(Nc1cc(F)cc(F)c1)c1c(O)c2cccnc2n(-c2ccccc2)c1=O,40
CCn1c(CC2CCNCC2)nn(Cc2csc(C)n2)c1=O,9
